Measured values: PubChem BioAssay AID1851 (National Center for Advancing Translational Sciences (NCATS), 2009)
Hit rate of the full screen: of about 16,000 compounds, about 5,100 (32%) were called active. Not shown: some 25% with an inconclusive outcome. The call rests on the fitted dose curve; in most records, active means well fitted curve in the direction sought with a large enough effect; inconclusive means small, poorly fitted or top-dose-only effect, or effect the other way; inactive means no such curve, though single readings can be large or run the other way. The list shows a part of the results.

Molecular target: Cytochrome P450 3A4 (Homo sapiens) (UniProt P08684)
Sequence (P08684 whole entry, looked up): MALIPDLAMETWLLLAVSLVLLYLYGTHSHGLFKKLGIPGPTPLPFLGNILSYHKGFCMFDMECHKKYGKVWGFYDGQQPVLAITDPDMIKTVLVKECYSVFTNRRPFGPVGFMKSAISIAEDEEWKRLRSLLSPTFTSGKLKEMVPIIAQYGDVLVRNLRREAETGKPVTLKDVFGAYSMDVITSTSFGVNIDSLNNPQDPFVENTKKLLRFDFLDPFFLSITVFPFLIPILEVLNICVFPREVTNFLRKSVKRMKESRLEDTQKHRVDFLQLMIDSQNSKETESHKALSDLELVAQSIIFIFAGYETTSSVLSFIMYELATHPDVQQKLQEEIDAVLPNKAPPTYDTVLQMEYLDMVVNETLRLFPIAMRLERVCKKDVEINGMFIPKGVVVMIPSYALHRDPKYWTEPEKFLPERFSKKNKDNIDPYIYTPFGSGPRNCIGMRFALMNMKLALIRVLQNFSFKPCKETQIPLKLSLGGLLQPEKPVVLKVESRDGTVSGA
Assay: Cytochrome panel assay with activity outcomes
Details: recombinant CYP, pro-luciferin dealkylation, luminescence, p450-cyp3a4; series mostly up to 57.1 µM
On the % scale 0 is the no-effect control and ±100 the full control effect.

| SMILES | AC50 | activity, negative = inhibition |
| --- | --- | --- |
| CNc1ncncc1-c1ccccc1C | 0.631 µM (active) |  |
| CC(=O)NCCNc1ncnc2ccc(-c3ccc(C(=O)N(C)C)cc3)cc12 | inactive |  |
| Cc1ccc(C)c(NC(=O)Cn2nnc(C(=O)NCc3cccs3)c2N)c1 | inactive |  |
| C=C(C)c1cccc(C(C)(C)NC(=O)Nc2cc(C)ccc2OC)c1 | 10 µM (active) |  |
| COC(=O)[C@@]1(Cc2ccc(F)cc2)[C@H]2c3cc(C(=O)N(C)C)n(Cc4ccc(C(F)(F)F)nc4)c3C[C@H]2CN1C(=O)c1ccccc1 | 1.26 µM (active) |  |
| O=C(Nc1ccc(Cl)cc1)c1cnc(-c2ccccc2)nc1-c1ccccc1 | inactive |  |
| CC(C)N(CCNC(=O)C1CCN(S(=O)(=O)N2CCOCC2)CC1)Cc1ccccc1 | inactive |  |
| Cc1ccc(S(=O)(=O)N2CCCC(C(=O)NCCCN3CCCCC3C)C2)cc1 (stereo unspecified) | 14.1 µM (active) |  |
| CCc1ccc(NC(=S)N2CCN(c3cccc(C(F)(F)F)c3)CC2)cc1 | inactive |  |
| CN1/C(=C\C(=O)COC(=O)Cn2nnc(-c3ccccc3)n2)C(C)(C)c2ccccc21 | 14.1 µM (active) |  |
| O=c1cc(CF)[nH]c(=S)[nH]1 |  | -8.49% [at 11.4 µM] (inactive) |
| COC(=O)[C@H]1C[C@@H]1[C@H](NC(=O)c1cccnc1)c1ccccc1 | 5.01 µM (active) |  |
| NC(=O)N[C@H]1NC(=O)NC1=O | inactive |  |
| O=C(c1csnn1)N1CCC2(CC1)CCN(c1ccccn1)CC2 | inactive |  |
| O=S(=O)(/N=C(\Sc1ccccc1)c1ccccc1)c1ccc(Cl)cc1 | inactive |  |
| COC(=O)C/C=C\[C@@H](C)[C@@H](/C=N\OC[C@@H](O)[C@H]1O[C@H]2OC(C)(C)O[C@H]2[C@@H]1O)NS(=O)(=O)c1ccc(C)cc1 | 3.98 µM (active) |  |
| O=C(Nc1cc2ccccc2oc1=O)C1CCCCC1 |  | 10.7% [at 2.29 µM] (inactive) |
| Fc1ccc(CN(C2=NCCN2)c2c(Cl)cccc2Cl)cc1 | inactive |  |
| COc1ccc(Br)cc1/C=C/C(=O)Nc1c(C)cccc1C | 4.47 µM (active) |  |
| COCCN(C(=O)c1ccco1)c1nnc(-c2ccc(OC)cc2)s1 |  | -28.3% [at 2.29 µM] (inactive) |
| Cn1cc([N+](=O)[O-])c(C(=O)Nc2cc(Oc3cccnc3)cc([N+](=O)[O-])c2)n1 | 0.501 µM (active) |  |

| SMILES | AC50 | activity, negative = inhibition |
| --- | --- | --- |
| c1ccc2c(CSCc3cccc4ccccc34)cccc2c1 |  | -3.97% [at 11.4 µM] (inactive) |
| COc1ccc(/C=N/NC(=O)c2ccn[nH]2)cc1COc1ccc(F)cc1 |  | -10.3% [at 2.29 µM] (inactive) |
| CCCCn1c(SCC(=O)Nc2nccs2)nc2ccccc2c1=O | 3.16 µM (active) |  |
| CN(CCO)Cc1ncccc1O |  | -9.73% [at 11.4 µM] (inactive) |
| CC(=O)Nc1ccc(Cc2ccc3[nH]c(=O)cc(C)c3c2)cc1 |  | -20.4% [at 11.4 µM] (inactive) |
| O=c1cc(CSc2nnc(-c3cccnc3)n2-c2ccccc2F)nc2sccn12 | 2.82 µM (active) |  |
| COc1cccc(Cn2c(=O)cnc3cnc(OC)nc32)c1 | 10 µM (active) |  |
| COC(=O)C(NS(=O)(=O)c1ccc(NC(C)=O)cc1)C(C)C (stereo unspecified) | inactive |  |
| Nc1nc(=O)c2[nH]cnc2n1O |  | -2.96% [at 11.4 µM] (inactive) |
| COc1cc(C(=O)Nc2nc3ccc4nc(C)sc4c3s2)cc(OC)c1OC | inactive |  |
| N#CCSc1nc2ccc(N3CCCCC3)cc2c(=O)n1Cc1ccccc1 | 7.08 µM (active) |  |
| CCCCN1C(=O)CC(Sc2ccccc2C(=O)O)C1=O (stereo unspecified) | inactive |  |
| COc1ccccc1CNc1ncncc1-c1ccc(C(=O)N(C)C)cc1 | 2.51 µM (active) |  |
| COc1cccc2cc(NC(=O)C3CCCCC3)c(=O)oc12 | inactive |  |
| O=C(O)[C@@H](O)[C@@H](O)[C@@H](O)[C@@H](O)c1nc2ccccc2s1 |  | -23.6% [at 11.4 µM] (inactive) |
| O=C(NCCN1CCN(C(=O)C(c2ccccc2)c2ccccc2)CC1)C(=O)Nc1ccccc1 | inactive |  |
| Cc1noc(C)c1-c1nc(N2CCN(C)CC2)c2ccccc2n1 | inactive |  |
| CC(=O)Nc1ccc2nc(C3CCCCC3)[nH]c2c1 | inactive |  |
| Cc1cc[n+](CC(=O)Nc2cc(C(F)(F)F)ccc2Cl)cc1 | inactive |  |
| O=S(=O)(c1ccccc1)N1CCC2(CCCN(Cc3nccs3)C2)CC1 | 3.16 µM (active) |  |
| CCOC(=O)c1ccc(OC(=O)CCCCCN=C(N)N)cc1 | inactive |  |

| SMILES | AC50 | activity, negative = inhibition |
| --- | --- | --- |
| CC(=O)c1sc(NC(=O)C(C)C)nc1C | inactive |  |
| CCn1cc(C(=O)O)c(=O)c2cnc(N3CCNCC3)nc21 | inactive |  |
| COCCNc1ncnc2ccc(-c3ccccc3OC)cc12 | 15.8 µM (active) |  |
| CCSc1nc2nc(C)cc(C)n2n1 | inactive |  |
| COc1ccc(C(=O)N2CCC[C@@]3(CCN(C(=O)Nc4cccc(C#N)c4)C3)C2)cc1 | 7.94 µM (active) |  |
| O=C(N/N=C/C1C(c2ccccc2)C1(Cl)Cl)c1cccc(Br)c1 (stereo unspecified) | 12.6 µM (active) |  |
| Cc1cccc[n+]1CC(=O)Nc1ccc([N+](=O)[O-])cc1Cl | inactive |  |
| CN1CCC(=C2c3ccccc3Sc3ccccc32)CC1 | inactive |  |
| Cn1cc(-c2nc3cncnc3n(-c3ccccc3)c2=O)c2ccccc21 | 10 µM (active) |  |
| C=CC1=C(C(=O)O)N2C(=O)[C@@H](NC(=O)/C(=N\OCC(=O)O)c3csc(N)n3)[C@@H]2SC1 | inactive |  |
| CCN(CC)C(=O)CSc1nnc(-c2ccco2)n1N | inactive |  |
| Cc1cc(Cl)ccc1OCC(=O)NCc1ccncc1 | 1.41 µM (active) |  |
| O=C(CCN1C(=O)S/C(=C\c2ccccc2)C1=O)Nc1ccc(S(=O)(=O)Nc2nccs2)cc1 | 5.01 µM (active) |  |
| CN(C)c1ccc(-c2cc(N(C)Cc3ccco3)ncn2)cc1 | 12.6 µM (active) |  |
| C[n+]1cc(-c2ccccc2)n2c1CCCCC2 | inactive |  |
| COc1ccc(C(=O)CN2CCN(c3ccc(F)cc3)CC2)cc1OC | 28.2 µM (active) |  |
| N[C@@H](Cc1cc(CP(=O)(O)O)cc(-c2ccccc2Cl)c1)C(=O)O | inactive |  |
| COc1ccccc1-c1ccc2ncnc(N(C)C)c2c1 | 5.01 µM (active) |  |
| Cc1nc(S(=O)(=O)N(C)c2ccccc2)c(C#N)c(C)c1Cl | inactive |  |
